Assay results as given in PMC4336329 (PLoS ONE, 2015).
Hit rate of the full screen: of about 310,000 compounds, about 2,200 (0.71%) showed an effect of 50% or more. The effect is printed as a negative number. The list comes from a sample in which strong results are over-represented; it also holds similar structures and randomly drawn compounds.

target: human ether-à-go-go-related gene (hERG) potassium channel (human, UniProt Q12809); experiment: primary screen, population patch clamp on CHO cells stably expressing hERG; higher = less effect of the substance
Sequence (Q12809 whole entry, looked up): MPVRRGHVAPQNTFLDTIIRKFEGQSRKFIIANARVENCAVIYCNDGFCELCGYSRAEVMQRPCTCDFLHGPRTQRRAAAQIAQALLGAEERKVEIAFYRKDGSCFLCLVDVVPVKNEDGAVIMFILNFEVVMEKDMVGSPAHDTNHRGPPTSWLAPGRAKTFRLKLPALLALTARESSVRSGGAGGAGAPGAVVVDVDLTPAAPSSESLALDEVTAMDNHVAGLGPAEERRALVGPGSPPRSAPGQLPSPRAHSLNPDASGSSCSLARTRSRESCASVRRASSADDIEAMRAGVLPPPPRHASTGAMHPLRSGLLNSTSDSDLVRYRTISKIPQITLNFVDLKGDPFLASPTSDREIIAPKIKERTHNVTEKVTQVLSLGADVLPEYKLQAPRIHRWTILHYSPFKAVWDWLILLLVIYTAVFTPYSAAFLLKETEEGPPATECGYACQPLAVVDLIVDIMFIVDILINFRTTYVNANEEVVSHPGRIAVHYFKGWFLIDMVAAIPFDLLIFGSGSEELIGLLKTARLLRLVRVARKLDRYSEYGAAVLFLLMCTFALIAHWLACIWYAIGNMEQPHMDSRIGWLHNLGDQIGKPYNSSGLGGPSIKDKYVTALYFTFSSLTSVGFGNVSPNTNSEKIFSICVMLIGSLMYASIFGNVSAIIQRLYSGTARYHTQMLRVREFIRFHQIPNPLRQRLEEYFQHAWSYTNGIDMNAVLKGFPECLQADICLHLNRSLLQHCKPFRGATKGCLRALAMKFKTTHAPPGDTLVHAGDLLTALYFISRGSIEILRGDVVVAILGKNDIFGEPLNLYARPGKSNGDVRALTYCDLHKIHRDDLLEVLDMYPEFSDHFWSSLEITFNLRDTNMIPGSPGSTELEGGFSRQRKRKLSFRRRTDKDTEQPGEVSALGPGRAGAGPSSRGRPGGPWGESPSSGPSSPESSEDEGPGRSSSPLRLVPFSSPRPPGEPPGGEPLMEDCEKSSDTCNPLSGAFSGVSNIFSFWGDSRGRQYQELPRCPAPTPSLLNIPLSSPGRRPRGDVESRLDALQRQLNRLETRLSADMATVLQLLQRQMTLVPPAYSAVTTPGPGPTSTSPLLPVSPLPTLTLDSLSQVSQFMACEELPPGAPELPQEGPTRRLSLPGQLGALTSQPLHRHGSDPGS

Point of comparison: CN1C(C(=O)NCc2ccc(OC(F)(F)F)cc2)CC2Cn3c(nc4ccccc43)C21 (centres unmarked), “hERG current change (%, negative = inhibition) at 1uM” value -74.9%. Against it:
- Cc1ccc(-c2nc(CS(=O)CC(=O)N3CCC4(CC3)OCCO4)c(C)o2)cc1 (centres unmarked) — higher, -3.05%
- Cc1ccc(N2CCN(C(=S)Nc3ccc(Cl)cc3)CC2)cc1 — higher, 13.4%
- CCN(CCCNC(=O)Cn1ncc2c([nH]c3ccccc32)c1=O)Cc1ccccc1 — higher, -2.84%
- Nc1c(C(=O)c2ccccc2)sc2snc(SCC(=O)c3ccccc3)c12 — higher, 14.8%
- COc1cc(/C=C/C(=O)OCC(=O)N2CCCc3ccccc32)ccc1OCC#N — higher, 14.6%
- Nc1cccc(Oc2ccc([N+](=O)[O-])cc2)c1 — higher, 7.1%
- Cc1nc(-c2cnn(-c3ccccc3)c2)c2cc(C)oc2n1 — higher, 10.3%
- Cc1nn(-c2ccccn2)c2c1-c1nc(N3CCOCC3)ncc1CC2 — higher, 8.1%
- CC[C@H]1CN(C)CCc2c([nH]c3ccccc23)C(=O)C[C@@H]1/C(=C\OC)C(=O)OC — higher, -53.3%
- CC[C@H]1CN(C)C[C@@]2(C(=O)OC)Cc3c([nH]c4ccccc34)C(=O)C[C@@H]12 — higher, 10.5%
- CC[C@@H]1CN(C)[C@H]2Cc3c([nH]c4ccccc34)C(=O)C[C@@H]1[C@@H]2C(=O)OC — higher, 11.8%
- Cl.Oc1ccc2c3c1O[C@H]1c4[nH]c5ccccc5c4C[C@@]4(O)[C@@H](C2)N(CC2CC2)CC[C@]314 — higher, -29.7%
- Cl.O.Oc1ccc2c3c1O[C@H]1c4[nH]c5ccccc5c4C[C@@]4(O)C(C2)N(CC2CC2)CC[C@]314 — higher, -16.4%
- CS(=O)(=O)O.O.Oc1ccc2c3c1O[C@H]1c4oc5ccccc5c4C[C@@]4(O)[C@@H](C2)N(CC2CC2)CC[C@]314 — higher, -68.1%
- COC(=O)C1=C(C)N(C)C(=O)NC1c1c(O)ccc2ccccc12 (centres unmarked) — higher, 6.78%
- CC/C(=N/Nc1ccccc1)c1cnnc(-c2ccccc2)n1 — higher, 0.406%
- Cc1sc(NC(=O)CCl)c(C(=O)c2ccccc2)c1C — higher, 15.1%
- Cc1ccc(S(=O)(=O)Nc2nc(C)c(C(=O)N/N=C/c3ccccc3)s2)cc1 — higher, 11%
- Cc1oc(-c2cccc(F)c2)nc1CN1CCCCC1CCn1cccn1 (centres unmarked) — higher, -40.1%
- c1ccc2oc(-c3[nH]ncc3CN3CCSCC3)cc2c1 — higher, 9.72%
- CCOc1ccc(-c2nc(CN3CCCCC3CCn3cccn3)c(C)o2)cc1 (centres unmarked) — higher, -24.9%
- Cc1oc(-c2cccc(F)c2)nc1CN1CCCCC1CCc1ccccn1 (centres unmarked) — lower, -89.5%
- O=C(c1ccccn1)C1CCCN(Cc2cn[nH]c2-c2cc3ccccc3o2)C1 (centres unmarked) — higher, -23.5%
- Fc1cccc(Cc2noc(CN3CCCCC3CCc3ccccn3)n2)c1 (centres unmarked) — higher, 13.2%
- COc1ccc(-c2nc(CN3CCCCC3CCc3ccccn3)c(C)o2)cc1 (centres unmarked) — lower, -79.4%
- COc1ccc(-c2nc(CN3CCN(Cc4ccccc4)CC3)c(C)o2)cc1 — higher, 4.17%
- c1ccc(CCC2CCCCN2Cc2cn[nH]c2-c2cc3ccccc3o2)nc1 (centres unmarked) — higher, -67%
- COc1ccc(S(=O)(=O)N(C)C)cc1NC(=O)CCCSc1ccccc1 — higher, -5.8%
- COc1ccc(Nc2nnc(C)c3ccccc23)cc1C(N)=O — higher, 16.1%
- CC(C)(C)c1ccc(OC(=O)c2ccc(-n3cncn3)nc2)cc1 — higher, 10.9%
- CCOC(=O)c1ccc(NS(=O)(=O)c2ccc3oc(=O)[nH]c3c2)cc1 — higher, 7.04%
- Cl.Nc1ccc(-c2nc3c(ccc4ccccc43)[nH]2)cc1 — higher, 16.3%
- O=C(NCCN1CCOCC1)c1cc2cc(Br)ccc2oc1=O — higher, 0.63%
- O=C(NCc1ccc(OC(F)(F)F)cc1)C1CC2Cn3c(nc4ccccc43)C2N1c1ccccc1 (centres unmarked) — higher, -15.8%
- CN1C(C(=O)NCc2ccc(OC(F)(F)F)cc2)CC2Cn3c(nc4cc5ccccc5cc43)C21 (centres unmarked) — higher, -14.7%
- COc1ccc(C2C(C(=O)NCc3ccccc3)=C(C)Nc3ncnn32)cc1OC (centres unmarked) — higher, 13.9%
- CC(=O)Nc1ccc(S(=O)(=O)N2CCN(C34CC5CC(CC(C5)C3)C4)CC2)cc1 — higher, 3.31%
- N#Cc1ccc(S(=O)(=O)N2CCN(CC(=O)Nc3ccccc3C(=O)NC3CC3)CC2)cc1 — higher, -67.3%
- O=C(CN1CCc2ccccc2C1)Nc1ccccc1C(=O)NC1CC1 — higher, 3.95%
- N#Cc1ccccc1S(=O)(=O)N1CCN(CC(=O)Nc2ccccc2C(=O)NC2CC2)CC1 — higher, -25.4%
- CC(=O)c1ccc(S(=O)(=O)N2CCN(CC(=O)Nc3ccccc3C(=O)NC3CC3)CC2)cc1 — higher, -43.4%
- O=C(CN1CCN(S(=O)(=O)c2ccccc2)CC1)Nc1ccccc1C(=O)NC1CC1 — higher, 1.22%
- N#Cc1ccc(CN2CCN(CC(=O)Nc3ccccc3C(=O)NC3CC3)CC2)cc1 — lower, -87.4%
- O=C(CSc1nc2[nH]c(=O)cc(O)c2s1)Nc1cccc(Br)c1 — higher, 18.8%
- S=c1[nH]nc(-c2cc(-c3ccco3)[nH]n2)n1-c1ccccc1 — higher, 3.15%
- CC(=O)c1ccc(N2CCN(c3ccccc3O)CC2)c([N+](=O)[O-])c1 — higher, 12.9%
- Cc1ccc2nc(N3CCN(C)CC3)c(C#N)cc2c1 — higher, -10%
- N#Cc1cccnc1N1CCN(C(=O)c2cccs2)CC1 — higher, 7.29%
- Cc1ccc2nc(N3CCN(C(=O)c4ccc(F)cc4)CC3)c(C#N)cc2c1 — higher, -56.8%
- Cc1ccc2cc(C#N)c(N3CCN(C(=O)c4cccs4)CC3)nc2c1 — higher, -1%
- Cc1ccc2cc(C#N)c(N3CCN(C(=O)c4ccccc4)CC3)nc2c1 — higher, -6.89%
- Cc1ccc2nc(N3CCN(C(=O)c4cccs4)CC3)c(C#N)cc2c1 — higher, -51.3%
